Measured values as given in article PMC5540273 (PLoS ONE, 2017).
Where “and” joins values, the source holds several entries; their conditions need not be identical. Identical values can stand only once. Like-named read-outs stand apart in the source and are kept apart here.

What was measured:
[1] = test system: CHEK1; details: concentration: 1 μM, replicates: in singlicate; n = 1
[2] = test system: CHEK2; details: concentration: 1 μM, replicates: in singlicate, n = 1
[3] = test system: CIT; details: concentration: 1 μM, replicates: in singlicate, n = 1
[4] = test system: CLK1; details: concentration: 1 μM, replicates: in singlicate, n = 1
[5] = test system: CLK2; details: concentration: 1 μM, replicates: in singlicate; n = 1
[6] = test system: CLK3; details: concentration: 1 μM, replicates: in singlicate, n = 1
[7] = test system: CLK4; details: concentration: 1 μM, replicates: in singlicate, n = 1
[8] = test system: CSF1R-autoinhibited; details: concentration: 1 μM, replicates: in singlicate, n = 1
[9] = test system: CSF1R; details: concentration: 1 μM, replicates: in singlicate, n = 1
[10] = test system: CSK; details: concentration: 1 μM, replicates: in singlicate, n = 1
[11] = test system: CSNK1A1L; details: concentration: 1 μM, replicates: in singlicate; n = 1
[12] = test system: CSNK1A1; details: concentration: 1 μM, replicates: in singlicate; n = 1
[13] = test system: CSNK1D; details: concentration: 1 μM, replicates: in singlicate, n = 1
[14] = test system: CSNK1E; details: concentration: 1 μM, replicates: in singlicate; n = 1
[15] = test system: CSNK1G1; details: concentration: 1 μM, replicates: in singlicate, n = 1
[16] = test system: CSNK1G2; details: concentration: 1 μM, replicates: in singlicate, n = 1
[17] = test system: CSNK1G3; details: concentration: 1 μM, replicates: in singlicate, n = 1
[18] = test system: CSNK2A1; details: concentration: 1 μM, replicates: in singlicate, n = 1
[19] = test system: CSNK2A2; details: concentration: 1 μM, replicates: in singlicate, n = 1
[20] = test system: T1, CTK; details: concentration: 1 μM, replicates: in singlicate, n = 1
T1 construct: gene MATK
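Also: KINOMEscan kinase panel screen.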

SMILES: NS(=O)(=O)c1cccc(-c2ccc3ncc(N4CCOCC4)nc3c2)c1 [GSK1535721]
- %Inh [1]: 0%
- %Inh [2]: 37%
- %Inh [3]: 7%
- %Inh [4]: 11%
- %Inh [5]: 12%
- %Inh [6]: 0%
- %Inh [7]: 18%
- %Inh [8]: 8%
- %Inh [9]: 0%
- %Inh [10]: 0%
- %Inh [11]: 0%
- %Inh [12]: 0%
- %Inh [13]: 16%
- %Inh [14]: 0%
- %Inh [15]: 12%
- %Inh [16]: 0%
- %Inh [17]: 19%
- %Inh [18]: 4%
- %Inh [19]: 18%
- %Inh [20]: 0%

SMILES: Cc1cn2c(=O)cc(N3CCOCC3)nc2n1Cc1cccc(Cl)c1Cl [GSK2334006]
- %Inh [1]: 25%
- %Inh [2]: 0%
- %Inh [3]: 17%
- %Inh [4]: 35%
- %Inh [5]: 0%
- %Inh [6]: 11%
- %Inh [7]: 26%
- %Inh [8]: 0%
- %Inh [9]: 5%
- %Inh [10]: 0%
- %Inh [11]: 29%
- %Inh [12]: 48%
- %Inh [13]: 43%
- %Inh [14]: 45%
- %Inh [15]: 17%
- %Inh [16]: 6%
- %Inh [17]: 26%
- %Inh [18]: 11%
- %Inh [19]: 18%
- %Inh [20]: 0%

SMILES: Cc1cccc(-c2nc(Nc3ccc4ncsc4c3)c3ccccc3n2)n1 [GW867588]
- %Inh [1]: 0%
- %Inh [2]: 7%
- %Inh [3]: 13%
- %Inh [4]: 1%
- %Inh [5]: 9%
- %Inh [6]: 0%
- %Inh [7]: 0%
- %Inh [8]: 4%
- %Inh [9]: 0%
- %Inh [10]: 3%
- %Inh [11]: 0%
- %Inh [12]: 0%
- %Inh [13]: 0%
- %Inh [14]: 6%
- %Inh [15]: 0%
- %Inh [16]: 0%
- %Inh [17]: 0%
- %Inh [18]: 0%
- %Inh [19]: 18%
- %Inh [20]: 0%

SMILES: O=C1NC(=O)C(N2CCc3ccccc32)=C1c1cccc(Cl)c1 [SB-408010]
- %Inh [1]: 0%
- %Inh [2]: 7%
- %Inh [3]: 0%
- %Inh [4]: 0%
- %Inh [5]: 0%
- %Inh [6]: 0%
- %Inh [7]: 21%
- %Inh [8]: 16%
- %Inh [9]: 0%
- %Inh [10]: 11%
- %Inh [11]: 0%
- %Inh [12]: 19%
- %Inh [13]: 0%
- %Inh [14]: 0%
- %Inh [15]: 5%
- %Inh [16]: 0%
- %Inh [17]: 0%
- %Inh [18]: 0%
- %Inh [19]: 13%
- %Inh [20]: 53%

SMILES: CN(C1=C(c2ccccc2)C(=O)NC1=O)c1ccccc1 [SB-334860]
- %Inh [1]: 0%
- %Inh [2]: 16%
- %Inh [3]: 37%
- %Inh [4]: 24%
- %Inh [5]: 12%
- %Inh [6]: 0%
- %Inh [7]: 6%
- %Inh [8]: 0%
- %Inh [9]: 18%
- %Inh [10]: 6%
- %Inh [11]: 0%
- %Inh [12]: 0%
- %Inh [13]: 19%
- %Inh [14]: 17%
- %Inh [15]: 7%
- %Inh [16]: 0%
- %Inh [17]: 22%
- %Inh [18]: 1%
- %Inh [19]: 21%
- %Inh [20]: 0%

SMILES: COc1cc(Nc2nccc(N3CCC(NC(=O)c4cccc(NC(C)=O)c4)C3)n2)cc(OC)c1OC (stereo not shown) [GSK1379754]
- %Inh [1]: 0%
- %Inh [2]: 19%
- %Inh [3]: 23%
- %Inh [4]: 10%
- %Inh [5]: 3%
- %Inh [6]: 0%
- %Inh [7]: 13%
- %Inh [8]: 0%
- %Inh [9]: 38%
- %Inh [10]: 0%
- %Inh [11]: 4%
- %Inh [12]: 6%
- %Inh [13]: 0%
- %Inh [14]: 0%
- %Inh [15]: 4%
- %Inh [16]: 0%
- %Inh [17]: 8%
- %Inh [18]: 17%
- %Inh [19]: 65%
- %Inh [20]: 0%

SMILES: COc1ccc(Nc2nccc(N3CCC(NC(=O)Nc4cccc(C(C)=O)c4)C3)n2)cc1 (stereo not shown) [GSK1379731]
- %Inh [1]: 0%
- %Inh [2]: 0%
- %Inh [3]: 0%
- %Inh [4]: 5%
- %Inh [5]: 0%
- %Inh [6]: 5%
- %Inh [7]: 2%
- %Inh [8]: 0%
- %Inh [9]: 0%
- %Inh [10]: 0%
- %Inh [11]: 4%
- %Inh [12]: 0%
- %Inh [13]: 0%
- %Inh [14]: 39%
- %Inh [15]: 0%
- %Inh [16]: 0%
- %Inh [17]: 0%
- %Inh [18]: 0%
- %Inh [19]: 0%
- %Inh [20]: 0%

SMILES: N#Cc1ccc(-c2cc(-c3c[nH]nc3-c3ccccn3)ccn2)cc1 [GW693028]
- %Inh [1]: 0%
- %Inh [2]: 0%
- %Inh [3]: 35%
- %Inh [4]: 22%
- %Inh [5]: 8%
- %Inh [6]: 0%
- %Inh [7]: 38%
- %Inh [8]: 0%
- %Inh [9]: 20%
- %Inh [10]: 0%
- %Inh [11]: 12%
- %Inh [12]: 19%
- %Inh [13]: 62%
- %Inh [14]: 32%
- %Inh [15]: 8%
- %Inh [16]: 0%
- %Inh [17]: 8%
- %Inh [18]: 0%
- %Inh [19]: 5%
- %Inh [20]: 0%

SMILES: O=C(Nc1n[nH]c2cc(-c3cccc(F)c3)ccc12)C1CC1 [SB-735464]
- %Inh [1]: 0%
- %Inh [2]: 0%
- %Inh [3]: 20%
- %Inh [4]: 12%
- %Inh [5]: 9%
- %Inh [6]: 22%
- %Inh [7]: 7%
- %Inh [8]: 0%
- %Inh [9]: 2%
- %Inh [10]: 2%
- %Inh [11]: 10%
- %Inh [12]: 0%
- %Inh [13]: 0%
- %Inh [14]: 0%
- %Inh [15]: 0%
- %Inh [16]: 0%
- %Inh [17]: 0%
- %Inh [18]: 3%
- %Inh [19]: 24%
- %Inh [20]: 49%

SMILES: Cl.Cl.Cl.Fc1ccc(-c2ncn(C3CCNCC3)c2-c2ccnc(Nc3ccccc3)n2)cc1 [SB-238039]
- %Inh [1]: 0%
- %Inh ([2]; 1 µM): 0% and 39%
- %Inh ([3]; 1 µM): 99.5% and 97.5%
- %Inh ([4]; 1 µM): 0% and 1%
- %Inh [5]: 0%
- %Inh ([6]; 1 µM): 6% and 21%
- %Inh ([7]; 1 µM): 37% and 14%
- %Inh ([8]; 1 µM): 27% and 19%
- %Inh ([9]; 1 µM): 1% and 14%
- %Inh ([10]; 1 µM): 0% and 10%
- %Inh [11]: 98.9%
- %Inh [12]: 97.7%
- %Inh ([13]; 1 µM): 95.2% and 93.4%
- %Inh [14]: 99.9%
- %Inh ([15]; 1 µM): 78% and 75%
- %Inh ([16]; 1 µM): 99.5% and 98.9%
- %Inh ([17]; 1 µM): 99.2% and 96.6%
- %Inh ([18]; 1 µM): 0% and 19%
- %Inh ([19]; 1 µM): 0% and 25%
- %Inh ([20]; 1 µM): 40% and 1%

SMILES: CC(=O)Nc1ccc(COc2ccc(Nc3ccnc4cc(-c5ccccn5)ccc34)cc2)cc1.Cl [GW440148]
- %Inh [1]: 1%
- %Inh [2]: 29%
- %Inh [3]: 20%
- %Inh [4]: 35%
- %Inh [5]: 0%
- %Inh [6]: 0%
- %Inh [7]: 0%
- %Inh [8]: 32%
- %Inh [9]: 99.3%
- %Inh [10]: 36%
- %Inh [11]: 0%
- %Inh [12]: 0%
- %Inh [13]: 24%
- %Inh [14]: 33%
- %Inh [15]: 9%
- %Inh [16]: 0%
- %Inh [17]: 29%
- %Inh [18]: 5%
- %Inh [19]: 11%
- %Inh [20]: 3%
